The full data set covers some 7,900 targets. This sample favours those with a hit. About 0.6% of all pairs of compound and target were hits. A number with no mark means an inactive call.
Tests used:
Assay in all cases: log2 fold change, soluble protein after heating vs DMSO (PISA); higher = thermal stabilisation; K562 cells, 10 uM, 30 min; active = over 0.2 and 3.5 SD of the protein, either way, in both replicates (recomputed)
bafetinib = compound: Cc1ccc(NC(=O)c2ccc(CN3CC[C@H](N(C)C)C3)c(C(F)(F)F)c2)cc1Nc1nccc(-c2cncnc2)n1 [bafetinib]
Summary of the method: (§1)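 Thermal stability values are relative to control samples and come from duplicates. They are expressed as log2 fold changes. For measurement, K562 cells (2×10^6 cells/mL) received 10 μM compound for 30 min, and aliquots were heated for 3 min over 48°C-58°C, pooled, and extracted at 4°C in PBS with 0.5% NP-40. Soluble protein, the supernatant after 21,000xg for 90 min, was quantified by TMTpro 16plex LC-MS/MS with equalised channel sums.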

[1] = compound: Cc1cccc(CC(=O)N2CCc3c2ccc(-c2cn(C)c4ncnc(N)c24)c3F)n1
Summary of the method: as §1

nilotinib = compound: Cc1cn(-c2cc(NC(=O)c3ccc(C)c(Nc4nccc(-c5cccnc5)n4)c3)cc(C(F)(F)F)c2)cn1 [nilotinib]
Summary of the method: as §1

[2] = compound: Cc1nc(Nc2n[nH]c3c2CN(C(=O)N[C@H](CN(C)C)c2ccccc2)C3(C)C)c2sccc2n1
Summary of the method: as §1

dasatinib = compound: Cc1nc(Nc2ncc(C(=O)Nc3c(C)cccc3Cl)s2)cc(N2CCN(CCO)CC2)n1 [dasatinib]
Summary of the method: as §1

[3] = compound: Cc1ncc(-c2ccnc(Nc3ccc(S(C)(=O)=O)cc3)n2)n1C(C)C
Summary of the method: as §1

[4] = compound: Cn1cc(-c2ccc3c(c2)CCN3C(=O)Cc2cccc(C(F)(F)F)c2)c2c(N)ncnc21
Summary of the method: as §1

[5] = compound: Cn1cc(-c2ccc3nnc(C(F)(F)c4ccc5ncccc5c4)n3n2)cn1
Summary of the method: as §1

tipifarnib = compound: Cn1cncc1[C@@](N)(c1ccc(Cl)cc1)c1ccc2c(c1)c(-c1cccc(Cl)c1)cc(=O)n2C [tipifarnib]
Summary of the method: as §1

mubritinib = compound: FC(F)(F)c1ccc(/C=C/c2nc(COc3ccc(CCCCn4ccnn4)cc3)co2)cc1 [mubritinib]
Summary of the method: as §1

[6] = compound: NC(=O)Nc1cc(-c2cccc(F)c2)sc1C(=O)N[C@H]1CCCNC1
Summary of the method: as §1

[7] = compound: NC(=O)c1cnc(N[C@@H]2CCCC[C@@H]2N)nc1Nc1cccc(-n2nccn2)c1
Summary of the method: as §1

[8] = compound: NC1(c2ccc(-c3nc4ccn5c(=O)[nH]nc5c4cc3-c3ccccc3)cc2)CCC1
Summary of the method: as §1

[9] = compound: NCC(=O)Nc1ccc(-n2nc(C(F)(F)F)cc2-c2ccc3c(ccc4ccccc43)c2)cc1
Summary of the method: as §1

entinostat = compound: Nc1ccccc1NC(=O)c1ccc(CNC(=O)OCc2cccnc2)cc1 [entinostat]
Summary of the method: as §1

vorinostat = compound: O=C(CCCCCCC(=O)Nc1ccccc1)NO [vorinostat]
Summary of the method: as §1

citarinostat = compound: O=C(CCCCCCNC(=O)c1cnc(N(c2ccccc2)c2ccccc2Cl)nc1)NO [citarinostat]
Summary of the method: as §1

silmitasertib = compound: O=C(O)c1ccc2c(c1)nc(Nc1cccc(Cl)c1)c1ccncc12 [silmitasertib]
Summary of the method: as §1

[10] = compound: O=C1NC(=O)C(c2cnc3ccccn23)=C1c1cn2c3c(cc(F)cc13)CN(C(=O)N1CCCCC1)CC2
Summary of the method: as §1

[11] = compound: c1cc(OCCN2CCCCC2)cc(-c2n[nH]c3ccc(-c4nnc[nH]4)cc23)c1
Summary of the method: as §1

Chain of UniProt O95568 (O95568 whole entry, looked up): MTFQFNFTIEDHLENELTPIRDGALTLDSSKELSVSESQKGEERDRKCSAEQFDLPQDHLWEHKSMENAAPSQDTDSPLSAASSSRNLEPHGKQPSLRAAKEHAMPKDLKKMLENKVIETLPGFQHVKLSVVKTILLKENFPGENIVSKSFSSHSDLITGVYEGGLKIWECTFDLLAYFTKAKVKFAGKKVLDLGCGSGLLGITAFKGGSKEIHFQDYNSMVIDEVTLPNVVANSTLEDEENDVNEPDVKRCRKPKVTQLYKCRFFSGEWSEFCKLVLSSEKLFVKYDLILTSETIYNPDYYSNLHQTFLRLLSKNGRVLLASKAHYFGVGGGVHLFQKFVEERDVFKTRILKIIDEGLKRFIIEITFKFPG
Chain of UniProt P23276 (P23276 whole entry, looked up): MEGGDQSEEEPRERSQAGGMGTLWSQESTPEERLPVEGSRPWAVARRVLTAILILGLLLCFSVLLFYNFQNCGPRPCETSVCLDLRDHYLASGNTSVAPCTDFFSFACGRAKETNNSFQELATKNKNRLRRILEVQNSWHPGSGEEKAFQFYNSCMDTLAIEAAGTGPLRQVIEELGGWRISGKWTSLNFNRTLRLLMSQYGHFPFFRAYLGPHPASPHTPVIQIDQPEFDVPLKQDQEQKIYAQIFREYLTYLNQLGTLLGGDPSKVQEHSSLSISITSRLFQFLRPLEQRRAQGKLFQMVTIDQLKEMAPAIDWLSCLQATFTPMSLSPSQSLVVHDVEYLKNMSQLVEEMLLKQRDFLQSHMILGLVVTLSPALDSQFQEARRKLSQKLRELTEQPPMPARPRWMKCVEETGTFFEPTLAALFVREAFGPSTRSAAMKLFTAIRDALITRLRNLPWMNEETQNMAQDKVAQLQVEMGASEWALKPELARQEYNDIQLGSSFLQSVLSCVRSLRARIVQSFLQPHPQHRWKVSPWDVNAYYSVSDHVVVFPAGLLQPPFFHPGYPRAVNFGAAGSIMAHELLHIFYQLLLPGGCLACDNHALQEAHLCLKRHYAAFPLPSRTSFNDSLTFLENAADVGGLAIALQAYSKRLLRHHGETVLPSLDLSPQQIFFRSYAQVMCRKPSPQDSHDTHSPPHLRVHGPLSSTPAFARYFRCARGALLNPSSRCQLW
Chain of UniProt Q9HCC0 (Q9HCC0 whole entry, looked up): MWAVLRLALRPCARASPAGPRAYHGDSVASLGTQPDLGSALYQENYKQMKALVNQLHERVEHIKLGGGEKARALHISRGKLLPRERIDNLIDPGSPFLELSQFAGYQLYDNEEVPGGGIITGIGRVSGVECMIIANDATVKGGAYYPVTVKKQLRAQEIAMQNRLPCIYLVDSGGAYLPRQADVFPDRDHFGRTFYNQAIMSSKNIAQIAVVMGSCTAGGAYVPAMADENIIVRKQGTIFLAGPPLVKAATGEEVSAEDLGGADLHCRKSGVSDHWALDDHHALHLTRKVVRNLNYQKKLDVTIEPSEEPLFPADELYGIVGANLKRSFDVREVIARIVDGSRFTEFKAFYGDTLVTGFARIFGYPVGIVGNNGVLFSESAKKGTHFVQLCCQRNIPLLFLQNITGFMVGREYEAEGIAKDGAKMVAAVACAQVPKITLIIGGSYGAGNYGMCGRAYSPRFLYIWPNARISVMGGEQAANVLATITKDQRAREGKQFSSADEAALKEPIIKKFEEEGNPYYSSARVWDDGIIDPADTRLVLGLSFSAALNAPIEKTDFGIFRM
Chain of UniProt Q9H0C8 (Q9H0C8 whole entry, looked up): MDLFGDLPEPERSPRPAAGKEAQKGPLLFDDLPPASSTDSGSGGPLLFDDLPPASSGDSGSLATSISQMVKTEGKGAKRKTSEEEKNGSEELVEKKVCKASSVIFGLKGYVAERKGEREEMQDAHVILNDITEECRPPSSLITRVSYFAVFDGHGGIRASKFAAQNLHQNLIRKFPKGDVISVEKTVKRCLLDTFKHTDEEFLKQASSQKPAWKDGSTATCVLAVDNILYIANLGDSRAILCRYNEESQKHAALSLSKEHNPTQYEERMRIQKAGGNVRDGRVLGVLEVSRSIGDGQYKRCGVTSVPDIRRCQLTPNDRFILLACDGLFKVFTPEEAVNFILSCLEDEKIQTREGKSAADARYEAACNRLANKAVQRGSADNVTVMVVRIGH
Chain of UniProt O95232 (O95232 whole entry, looked up): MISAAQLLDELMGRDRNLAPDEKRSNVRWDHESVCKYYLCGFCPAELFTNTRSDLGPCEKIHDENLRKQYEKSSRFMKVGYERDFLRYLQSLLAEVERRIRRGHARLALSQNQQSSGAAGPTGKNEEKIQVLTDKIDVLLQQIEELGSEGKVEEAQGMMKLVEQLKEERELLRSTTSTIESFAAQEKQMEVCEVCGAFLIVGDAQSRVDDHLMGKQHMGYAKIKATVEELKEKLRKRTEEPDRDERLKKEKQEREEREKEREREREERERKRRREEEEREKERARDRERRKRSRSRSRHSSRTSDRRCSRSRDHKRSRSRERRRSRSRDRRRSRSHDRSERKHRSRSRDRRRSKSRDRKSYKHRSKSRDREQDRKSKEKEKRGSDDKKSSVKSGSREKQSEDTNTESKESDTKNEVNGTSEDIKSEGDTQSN
Chain of UniProt Q86WA8 (Q86WA8 whole entry, looked up): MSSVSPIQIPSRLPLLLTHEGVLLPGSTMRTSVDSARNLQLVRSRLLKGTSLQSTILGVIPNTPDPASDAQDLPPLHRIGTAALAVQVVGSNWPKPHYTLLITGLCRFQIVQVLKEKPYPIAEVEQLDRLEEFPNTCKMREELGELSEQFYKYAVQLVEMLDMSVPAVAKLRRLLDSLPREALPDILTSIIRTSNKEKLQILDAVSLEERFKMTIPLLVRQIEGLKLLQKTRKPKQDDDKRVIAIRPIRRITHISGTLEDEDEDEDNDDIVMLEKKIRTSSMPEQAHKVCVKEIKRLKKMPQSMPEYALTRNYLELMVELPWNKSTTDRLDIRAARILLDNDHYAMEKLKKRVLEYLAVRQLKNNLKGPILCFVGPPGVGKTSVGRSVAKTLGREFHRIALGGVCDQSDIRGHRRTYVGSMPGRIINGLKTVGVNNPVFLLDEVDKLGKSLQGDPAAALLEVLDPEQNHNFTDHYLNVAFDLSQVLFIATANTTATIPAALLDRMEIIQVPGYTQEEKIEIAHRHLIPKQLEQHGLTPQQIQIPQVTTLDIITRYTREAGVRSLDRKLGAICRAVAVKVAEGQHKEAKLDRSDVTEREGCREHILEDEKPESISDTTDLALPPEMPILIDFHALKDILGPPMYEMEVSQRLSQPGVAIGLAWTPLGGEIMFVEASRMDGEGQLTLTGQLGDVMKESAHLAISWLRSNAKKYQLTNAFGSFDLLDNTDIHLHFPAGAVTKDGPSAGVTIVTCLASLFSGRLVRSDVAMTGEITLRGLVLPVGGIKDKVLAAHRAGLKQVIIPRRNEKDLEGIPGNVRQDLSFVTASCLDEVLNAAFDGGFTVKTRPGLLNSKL
Chain of UniProt Q03252 (Q03252 whole entry, looked up): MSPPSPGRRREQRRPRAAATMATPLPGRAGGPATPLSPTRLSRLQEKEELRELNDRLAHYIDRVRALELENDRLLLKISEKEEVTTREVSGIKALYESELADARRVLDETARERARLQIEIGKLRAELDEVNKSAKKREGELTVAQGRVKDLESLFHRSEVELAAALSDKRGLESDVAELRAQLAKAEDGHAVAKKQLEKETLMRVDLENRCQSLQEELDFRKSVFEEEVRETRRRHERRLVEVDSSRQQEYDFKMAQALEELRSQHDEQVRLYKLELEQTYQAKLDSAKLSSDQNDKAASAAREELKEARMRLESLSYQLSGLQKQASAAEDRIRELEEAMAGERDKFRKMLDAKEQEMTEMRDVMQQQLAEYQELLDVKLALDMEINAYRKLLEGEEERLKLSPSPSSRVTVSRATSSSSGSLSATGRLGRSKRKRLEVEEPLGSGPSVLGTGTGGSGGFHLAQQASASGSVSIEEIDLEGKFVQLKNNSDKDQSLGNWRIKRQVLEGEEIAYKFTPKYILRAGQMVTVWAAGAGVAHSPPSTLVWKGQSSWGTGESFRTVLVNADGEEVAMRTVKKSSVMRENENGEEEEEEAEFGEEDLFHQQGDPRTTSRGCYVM
Chain of UniProt P18065 (P18065 whole entry, looked up): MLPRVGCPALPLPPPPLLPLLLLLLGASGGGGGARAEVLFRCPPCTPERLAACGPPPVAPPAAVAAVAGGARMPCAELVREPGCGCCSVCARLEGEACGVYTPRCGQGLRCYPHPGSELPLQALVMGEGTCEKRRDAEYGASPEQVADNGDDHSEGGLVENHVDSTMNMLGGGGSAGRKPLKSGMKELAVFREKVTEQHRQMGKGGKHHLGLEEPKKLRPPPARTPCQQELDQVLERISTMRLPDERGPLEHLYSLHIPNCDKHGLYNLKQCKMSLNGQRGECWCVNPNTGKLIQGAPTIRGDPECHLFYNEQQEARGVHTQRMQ
Chain of UniProt Q8NC56 (Q8NC56 whole entry, looked up): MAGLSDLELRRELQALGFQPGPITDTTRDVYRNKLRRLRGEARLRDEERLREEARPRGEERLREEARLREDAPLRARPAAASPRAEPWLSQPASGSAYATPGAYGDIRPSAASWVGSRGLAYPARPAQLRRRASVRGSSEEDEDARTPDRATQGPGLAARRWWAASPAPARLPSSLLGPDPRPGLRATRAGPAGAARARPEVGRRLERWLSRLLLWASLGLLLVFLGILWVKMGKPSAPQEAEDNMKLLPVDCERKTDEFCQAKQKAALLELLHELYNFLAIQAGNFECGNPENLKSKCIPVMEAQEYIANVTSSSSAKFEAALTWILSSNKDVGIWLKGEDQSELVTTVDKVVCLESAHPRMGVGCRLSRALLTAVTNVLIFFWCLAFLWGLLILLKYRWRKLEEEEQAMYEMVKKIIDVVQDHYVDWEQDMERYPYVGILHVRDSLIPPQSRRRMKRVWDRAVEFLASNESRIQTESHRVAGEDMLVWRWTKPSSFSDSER

| Target | log2 fold change (bafetinib) | log2 fold change [1] | log2 fold change (nilotinib) | log2 fold change [2] | log2 fold change (dasatinib) | log2 fold change [3] | log2 fold change [4] | log2 fold change [5] | log2 fold change (tipifarnib) | log2 fold change (mubritinib) | log2 fold change [6] | log2 fold change [7] | log2 fold change [8] | log2 fold change [9] | log2 fold change (entinostat) | log2 fold change (vorinostat) | log2 fold change (citarinostat) | log2 fold change (silmitasertib) | log2 fold change [10] | log2 fold change [11] |
| --- | --- | --- | --- | --- | --- | --- | --- | --- | --- | --- | --- | --- | --- | --- | --- | --- | --- | --- | --- | --- |
| KCTD2 (UniProt Q14681) | -0.23 | -0.845 (active) | -0.144 | 0.012 | 0.146 | -0.076 | -0.102 | -0.015 | 0.308 | 0.113 | -0.524 | -0.195 | 0.032 | -0.119 | -0.35 | -0.543 | -0.274 | 0.119 | -0.121 | -0.204 |
| KPNB1 (UniProt Q14974) | 0.029 | 0.029 | -0.129 | -0.09 | -0.072 | -0.018 | -0.09 | -0.045 | -0.12 | 0.019 | 0.025 | -0.087 | -0.073 | -0.037 | 0.055 | 0.038 | 0.097 | 0.099 | 0.068 | -0.059 |
| INPP5B (UniProt P32019) | 0.103 | -0.059 | -0.077 | 0.001 | -0.111 | 0.014 | -0.005 | -0.032 | 0.072 | 0.018 | 0.106 | -0.066 | -0.003 | -0.108 | 0 | 0.128 | -0.016 | 0.167 | 0.118 | 0.014 |
| IKZF1 (UniProt Q13422) | -0.062 | -0.004 | 0.237 | -0.347 | -0.121 | -0.112 | 0.072 | 0.119 | -0.026 | -0.07 | 0.164 | -0.084 | 0.21 | -0.03 | 0.064 | 0.003 | 0.019 | -0.202 | 0.004 | -0.061 |
| LYPLA2 (UniProt O95372) | 0.139 | 0.007 | 0.13 | -0.042 | 0 | -0.026 | 0.175 | 0.298 | -0.054 | 0.013 | 0.02 | 0.043 | -0.031 | 0.09 | 0.114 | -0.065 | 0.018 | -0.048 | 0 | 0.036 |
| ILKAP (UniProt Q9H0C8) | 0.028 | 0.079 | 0.052 | -0.117 | -0.208 | 0.02 | 0.036 | 0.045 | -0.093 | 0.137 | 0.015 | -0.052 | -0.224 | -0.164 | 0.038 | 0.06 | 0.123 | 0.004 | -0.144 | -0.003 |
| LONP2 (UniProt Q86WA8) | -0.037 | -0.054 | 0.26 | -0.187 | 0.024 | -0.065 | 0.055 | -0.131 | 0.012 | 0.063 | 0.094 | 0.024 | -0.279 | 0.041 | -0.05 | -0.006 | -0.069 | 0.105 | -0.007 | -0.219 |
| LNPK (UniProt Q9C0E8) | -0.081 | -0.035 | -0.001 | -0.009 | 0.052 | -0.007 | 0.025 | 0.011 | 0.054 | 0.072 | 0.011 | 0.01 | 0.009 | 0.014 | -0.013 | -0.006 | 0.002 | 0.072 | -0.051 | -0.006 |
| LPIN3 isoform 2 (UniProt Q9BQK8) | 0.006 | 0.024 | -0.005 | -0.051 | -0.128 | 0.038 | 0.06 | 0.002 | 0.008 | 0.089 | 0.014 | -0.027 | -0.044 | 0.041 | -0.006 | 0.011 | 0.001 | -0.116 | -0.054 | -0.142 |
| MCCC2 (UniProt Q9HCC0) | -0.047 | -0.062 | 0.035 | -0.012 | 0.058 | -0.047 | 0.04 | 0.028 | -0.005 | -0.015 | 0.047 | -0.014 | 0.036 | 0.06 | 0.005 | -0.043 | 0.083 | 0.025 | 0.006 | -0.024 |
| LMNB2 (UniProt Q03252) | -0.067 | -0.078 | 0.022 | -0.077 | 0.101 | -0.158 | 0.015 | -0.007 | 0.166 | -0.043 | 0.079 | -0.077 | 0.068 | -0.09 | -0.006 | -0.047 | 0.015 | 0.018 | -0.101 | -0.07 |
| METTL18 (UniProt O95568) | -0.091 | -0.049 | -0.092 | 0.028 | 0.054 | -0.023 | -0.022 | -0.087 | 0.019 | 0.036 | -0.028 | 0.008 | -0.034 | 0.023 | -0.02 | 0.041 | -0.046 | 0.03 | 0 | -0.016 |
| IGFBP2 (UniProt P18065) | -0.512 | 0.026 | -0.034 | 0.142 | -0.1 | 0.17 | 0.17 | -0.095 | -0.1 | -0.135 | 0.026 | -0.043 | -0.242 | -0.037 | 0.04 | 0.351 | -0.068 | 0.267 | -0.143 | 0.064 |
| LEMD2 (UniProt Q8NC56) | -0.036 | -0.008 | -0.035 | -0.123 | -0.079 | 0.011 | 0.089 | 0.008 | -0.045 | -0.021 | 0.008 | -0.139 | -0.112 | -0.157 | 0.004 | 0.04 | 0.058 | -0.044 | -0.02 | -0.046 |
| KEL (UniProt P23276) | -0.027 | -0.002 | 0.017 | -0.032 | -0.019 | 0.004 | 0.083 | 0.003 | 0.031 | -0.591 (active) | -0.004 | 0.088 | -0.215 | 0.017 | -0.022 | 0.03 | 0.019 | 0.108 | 0.115 | -0.001 |
| LUC7L3 (UniProt O95232) | 0.001 | -0.001 | 0.091 | -2.05 (active) | -0.037 | 0.052 | 0.007 | -0.019 | 0.036 | 0.02 | -0.203 | -0.017 | 0.058 | -0.076 | -0.051 | -0.008 | 0.083 | -0.156 | 0.086 | -0.086 |

From the supplement of paper PMC10849652
